Assay results: PubChem BioAssay (NCI)
About 79,000 compounds went through this panel and 15% of them were active in at least one assay; those are over-represented in the sample as a whole. Calls of active or inactive are those of the source. Cut-off read from the data, not from the text of the source: active = growth inhibition above about 70%; inactive = the rest.

Tests used:
[1] = NCI Yeast Anticancer Drug Screen. Data for the rad52 strain (AID 147);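 note: 0% = growth of vehicle-treated control cultures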; details: S. cerevisiae rad52 mutant growth inhibition, stronger effect = higher value
Method in brief: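 Measured: yeast growth inhibition. System: strain with a defined DNA damage repair alteration. Reference: vehicle-treated control cultures.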

[2] = NCI Yeast Anticancer Drug Screen. Data for the wt1 strain (AID 149);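 note: 0% = growth of vehicle-treated wt1 cultures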; details: S. cerevisiae wt1 strain (SPY 50644) growth inhibition, stronger effect = higher value
Method in brief: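 Measured: growth of wt1 yeast under compound versus vehicle treatment, reported as inhibition.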

[3] = NCI Yeast Anticancer Drug Screen. Data for the rad50EPP+ strain (AID 151);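 note: 0% = growth of vehicle-treated control cultures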; details: S. cerevisiae rad50 mutant strain, stronger effect = higher value
Method in brief: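 One strain with a rad50 alteration (rad50EPP+) was compound-treated, its growth then compared to that of vehicle controls.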

[4] = NCI Yeast Anticancer Drug Screen. Data for the rad50 strain (AID 155);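 note: 0% = growth of vehicle-only cultures of the same strain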; details: S. cerevisiae rad50 strain growth inhibition, stronger effect = higher value
Method in brief: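 Growth of the mutant yeast was measured after compound exposure and referenced to vehicle-treated cultures.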

[5] = NCI Yeast Anticancer Drug Screen. Data for the mec2-1 strain (AID 157); details: S. cerevisiae mec2-1 strain, stronger effect = higher value
Method in brief: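 Test agents were screened against the mec2-1 yeast strain, with defined DNA repair or cell cycle alteration. Growth was scored as inhibition against vehicle-only controls.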

[6] = NCI Yeast Anticancer Drug Screen. Data for the rad14 strain (AID 159);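 note: 0% = growth of vehicle-treated control cultures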; details: S. cerevisiae rad14 strain growth inhibition, stronger effect = higher value
Method in brief: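 Here, inhibition of yeast growth was measured after compound exposure, using a strain with a genetic defect in DNA damage repair and vehicle-treated cultures as the reference.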

[7] = NCI Yeast Anticancer Drug Screen. Data for the sgs1 mgt1 strain (AID 161);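 note: 0% = growth of cultures given vehicle only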; details: S. cerevisiae sgs1 mgt1 strain, stronger effect = higher value
Method in brief: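 Inhibition of yeast growth, normalised to vehicle-treated controls, is reported for a strain bearing genetic alterations in DNA damage repair.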

[8] = NCI Yeast Anticancer Drug Screen. Data for the CLN2oe strain (AID 163);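 note: 0% = growth of vehicle-only control cultures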; details: S. cerevisiae CLN2oe strain, stronger effect = higher value
Method in brief: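 Here, growth inhibition in a cell-cycle-altered yeast strain after compound exposure was quantified against vehicle control growth.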

[9] = NCI Yeast Anticancer Drug Screen. Data for the cln2 rad14 strain (AID 165);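 note: 0% = growth equal to vehicle treated cultures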; details: S. cerevisiae cln2 rad14 strain, stronger effect = higher value
Method in brief: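 Growth of compound-exposed yeast (cln2 rad14 genotype) measured and expressed as inhibition relative to vehicle.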

[10] = NCI Yeast Anticancer Drug Screen. Data for the bub3 strain (AID 167); details: S. cerevisiae bub3 mutant strain, stronger effect = higher value
Method in brief: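 Whole-cell yeast assay. The mutant strain was incubated with compounds, and growth inhibition was determined by comparison with vehicle-treated cells.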

[11] = NCI Yeast Anticancer Drug Screen. Data for the wt2 strain (AID 169);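 note: 0% = growth of vehicle-treated yeast cultures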; details: S. cerevisiae wt2 strain growth inhibition, stronger effect = higher value
Method in brief: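 Genetically defined yeast strains from a DNA-repair/cell-cycle panel were used. Compound-exposed yeast growth was measured, and the inhibition was calculated relative to vehicle treatment.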

[12] = NCI Yeast Anticancer Drug Screen. Data for the mlh1 strain (AID 171);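 note: 0% = growth of vehicle-treated control cultures of the same strain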; details: S. cerevisiae mlh1 strain growth inhibition, stronger effect = higher value
Method in brief: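 Here the genetically defined yeast mutant is grown with each compound, and the extent to which its growth falls below that of vehicle-exposed cells is reported.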

[13] = NCI Yeast Anticancer Drug Screen. Data for the sgs1 strain (AID 173);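 note: 0% = growth of vehicle-only control cultures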; details: S. cerevisiae sgs1 mutant, stronger effect = higher value
Method in brief: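 Relative growth inhibition, referenced to vehicle, was determined in a yeast strain with a defined alteration affecting DNA damage repair or cell cycle control after compound exposure.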

[14] = NCI Yeast Anticancer Drug Screen. Data for the mlh1 rad18 strain (AID 175); details: S. cerevisiae mlh1 rad18 strain growth inhibition, stronger effect = higher value
Method in brief: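 In this whole-cell yeast screen, a strain with altered DNA damage repair is challenged with compound, and its growth is measured against matched vehicle-treated controls.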

[15] = NCI Yeast Anticancer Drug Screen. Data for the rad18 strain (AID 177); details: S. cerevisiae rad18 mutant growth inhibition, stronger effect = higher value
Method in brief: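 Screen uses a yeast strain with a defined lesion in DNA damage repair; compound effect is read as loss of growth compared to untreated vehicle cultures.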

[16] = at 5.0 µM (retest, dose inferred, filed as 0.5)
[17] = at 50.0 µM (retest, dose inferred, filed as 5.0)

Measured: growth inhibition

O=c1[nH]cc(/C=N\Nc2ccccc2)c(=O)[nH]1
inactive: [1]; at 1.2 µM 1% | [1]; at 3.7 µM 6% | [1]; at 11.0 µM 36% | [1]; at 33.0 µM 56% | [1]; at 100.0 µM 63% | [2]; at 1.2 µM 3% | [2]; at 3.7 µM 6% | [2]; at 11.0 µM 37% | [2]; at 33.0 µM 57% | [2]; at 100.0 µM 49% | [3]; at 1.2 µM 2% | [3]; at 3.7 µM 7% | [3]; at 11.0 µM 28% | [3]; at 33.0 µM 43% | [3]; at 100.0 µM 42% | [4]; at 1.2 µM 3% | [4]; at 3.7 µM 17% | [4]; [16] -11% | [4]; at 11.0 µM 31% | [4]; at 33.0 µM 49% | [4]; [17] 40% | [4]; at 50.0 µM 61.9% | [4]; at 100.0 µM 60% | [5]; at 1.2 µM 0% | [5]; at 3.7 µM -2% | [5]; [16] -3% | [5]; at 11.0 µM 27% | [5]; at 33.0 µM 31% | [5]; [17] 15% | [5]; at 50.0 µM 52.4% | [5]; at 100.0 µM 21% | [6]; at 1.2 µM -1% | [6]; at 3.7 µM 1% | [6]; at 11.0 µM 12% | [6]; at 33.0 µM 15% | [6]; at 100.0 µM 10% | [7]; [16] -1% | [7]; [17] 67% | [7]; at 50.0 µM 60.9% | [8]; at 1.2 µM -3% | [8]; at 3.7 µM 6% | [8]; at 11.0 µM 32% | [8]; at 33.0 µM 43% | [8]; at 100.0 µM 48% | [9]; [16] -29% | [9]; [17] 29% | [10]; at 1.2 µM 9% | [10]; at 3.7 µM 1% | [10]; [16] 7% | [10]; at 11.0 µM 27% | [10]; at 33.0 µM 39% | [10]; [17] 50% | [10]; at 100.0 µM 40% | [11]; at 1.2 µM 0% | [11]; at 3.7 µM 8% | [11]; at 11.0 µM 51% | [11]; at 33.0 µM 57% | [11]; at 100.0 µM 55% | [12]; at 1.2 µM -3% | [12]; at 3.7 µM 5% | [12]; at 11.0 µM 17% | [12]; at 33.0 µM 28% | [12]; at 100.0 µM 39% | [13]; at 1.2 µM 3% | [13]; at 3.7 µM 8% | [13]; at 11.0 µM 41% | [13]; at 33.0 µM 62% | [13]; at 100.0 µM 66% | [14]; [16] -3% | [15]; at 1.2 µM 5% | [15]; at 3.7 µM 28%
active: [9]; at 50.0 µM 73.8% | [10]; at 50.0 µM 82.9% | [14]; [17] 81% | [14]; at 50.0 µM 84.5% | [15]; at 11.0 µM 73% | [15]; at 33.0 µM 88% | [15]; at 100.0 µM 89%

[N-]=[N+]=NC(c1ccccc1)(c1ccccc1)c1ccccc1
inactive: [1]; at 1.2 µM 8% | [1]; at 3.7 µM 6% | [1]; at 11.0 µM 9% | [1]; at 33.0 µM 29% | [2]; at 1.2 µM 15% | [2]; at 3.7 µM 12% | [2]; at 11.0 µM -6% | [2]; at 33.0 µM 32% | [3]; at 1.2 µM 9% | [3]; at 3.7 µM 15% | [3]; at 11.0 µM 11% | [3]; at 33.0 µM 21% | [3]; at 100.0 µM 28% | [4]; at 1.2 µM 14% | [4]; at 3.7 µM 22% | [4]; at 11.0 µM 6% | [4]; at 33.0 µM 40% | [5]; at 1.2 µM 12% | [5]; at 3.7 µM 11% | [5]; at 11.0 µM 13% | [5]; at 33.0 µM 32% | [6]; at 1.2 µM -9% | [6]; at 3.7 µM 1% | [6]; at 11.0 µM -4% | [6]; at 33.0 µM 24% | [7]; [16] -4% | [8]; at 1.2 µM 29% | [8]; at 3.7 µM 23% | [8]; at 11.0 µM 20% | [8]; at 33.0 µM 26% | [9]; [16] 17% | [10]; at 1.2 µM 3% | [10]; at 3.7 µM -17% | [10]; [16] 12% | [10]; at 11.0 µM -16% | [10]; at 33.0 µM 27% | [11]; at 1.2 µM -14% | [11]; at 3.7 µM -9% | [11]; at 11.0 µM -11% | [11]; at 33.0 µM 16% | [12]; at 1.2 µM 6% | [12]; at 3.7 µM 10% | [12]; at 11.0 µM 13% | [12]; at 33.0 µM 42% | [13]; at 1.2 µM 0% | [13]; at 3.7 µM -15% | [13]; at 11.0 µM -8% | [13]; at 33.0 µM 66% | [15]; at 1.2 µM 10% | [15]; at 3.7 µM 6% | [15]; at 11.0 µM 14% | [15]; at 33.0 µM 37%
active: [1]; at 100.0 µM 94% | [2]; at 100.0 µM 88% | [4]; [16] 100% | [4]; [17] 98% | [4]; at 50.0 µM 85% | [4]; at 100.0 µM 92% | [5]; [16] 99% | [5]; [17] 98% | [5]; at 50.0 µM 80.8% | [5]; at 100.0 µM 95% | [6]; at 100.0 µM 94% | [7]; [17] 84% | [7]; at 50.0 µM 87.7% | [8]; at 100.0 µM 78% | [9]; [17] 89% | [9]; at 50.0 µM 80.5% | [10]; [17] 79% | [10]; at 50.0 µM 87.8% | [10]; at 100.0 µM 86% | [11]; at 100.0 µM 89% | [12]; at 100.0 µM 91% | [13]; at 100.0 µM 87% | [14]; [16] 100% | [14]; [17] 99% | [14]; at 50.0 µM 84.1% | [15]; at 100.0 µM 87%

CCc1nc(N)nc(N)c1-c1ccc(NCCCCCCN)c([N+](=O)[O-])c1
active: [4]; at 50.0 µM 86% | [5]; at 50.0 µM 95.6% | [7]; at 50.0 µM 92.7% | [9]; [17] 83% | [9]; at 50.0 µM 96.2% | [10]; at 50.0 µM 93.5%
inactive: [1]; at 1.2 µM -3% | [1]; at 3.7 µM 0% | [1]; at 11.0 µM 2% | [1]; at 33.0 µM 11% | [1]; at 100.0 µM 32% | [2]; at 1.2 µM -1% | [2]; at 3.7 µM -1% | [2]; at 11.0 µM -1% | [2]; at 33.0 µM -3% | [2]; at 100.0 µM -4% | [3]; at 1.2 µM -6% | [3]; at 3.7 µM -3% | [3]; at 11.0 µM -3% | [3]; at 33.0 µM 1% | [3]; at 100.0 µM 17% | [4]; at 1.2 µM 0% | [4]; at 3.7 µM -2% | [4]; [16] -16% | [4]; at 11.0 µM 11% | [4]; at 33.0 µM 17% | [4]; [17] -4% | [4]; at 100.0 µM 42% | [5]; at 1.2 µM -1% | [5]; at 3.7 µM -4% | [5]; [16] 4% | [5]; at 11.0 µM -4% | [5]; at 33.0 µM -4% | [5]; [17] -10% | [5]; at 100.0 µM 11% | [6]; at 1.2 µM 4% | [6]; at 3.7 µM -4% | [6]; at 11.0 µM -3% | [6]; at 33.0 µM -13% | [6]; at 100.0 µM 0% | [7]; [16] -22% | [7]; [17] -16% | [8]; at 1.2 µM -3% | [8]; at 3.7 µM 1% | [8]; at 11.0 µM -5% | [8]; at 33.0 µM 0% | [8]; at 100.0 µM -5% | [9]; [16] -19% | [10]; at 1.2 µM -7% | [10]; at 3.7 µM -4% | [10]; [16] 11% | [10]; at 11.0 µM 9% | [10]; at 33.0 µM 17% | [10]; [17] -16% | [10]; at 100.0 µM -2% | [11]; at 1.2 µM -1% | [11]; at 3.7 µM 0% | [11]; at 11.0 µM -2% | [11]; at 33.0 µM -3% | [11]; at 100.0 µM -4%
